Bioassay records as filed in PubChem BioAssay.
Only some compounds are listed: those with a hit (about 5.5% of all), similar ones and a draw of the others.
Mito fusion act = inhibitors of mitochondrial division or activators of mitochondrial fusion; actives 0.23% (n = 320,000); Potency, µM (series often up to 46.1 µM), usual class: activators; S. cerevisiae fusion-defective mutant growth rescue, CellTiterGlo 48 h; AID 485298; further: nearly all actives have a fitted effect of over 45% in size
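Read-out: ATP-based luminescence (CellTiterGlo, 10 min ambient) reporting growth of fusion-defective ts yeast after 48 hours at 37C on glycerol/ethanol YPEG medium in the presence of compound.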
Integrin act MD = activates integrin-mediated alleviation for muscular dystrophy; alpha7betagal myoblasts, beta-gal FDG fluorescence, 48 h; Potency, µM (doses to about 38.3 µM), actives largely listed as activators; actives 0.064% (n = 350,000); further: nearly all actives have a fitted effect of over 60% in size
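Alpha7betagal+/- myoblasts (passage 13) were plated 16-24 hr, then exposed to compounds (1:260 dilution of DMSO stock) for 48 hours at 37C. After MPER lysis, β-galactosidase reporter activity was read as FDG fluorescence (ex 480/em 540) after 30 minutes.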
RORgamma inh = inhibitors of mouse ROR gamma transcriptional activity; P51450; Drosophila S2 Gal4-RORgamma UAS-luciferase reporter, 20 h; Potency, µM (titrated, usually from 53.6 µM), most hits filed as inhibitors; actives 5.4% (n = 310,000); AID 2551; further: nearly all actives have a fitted effect of over 60% in size
Target sequence (P51450 whole entry, looked up, the tested form may be a part): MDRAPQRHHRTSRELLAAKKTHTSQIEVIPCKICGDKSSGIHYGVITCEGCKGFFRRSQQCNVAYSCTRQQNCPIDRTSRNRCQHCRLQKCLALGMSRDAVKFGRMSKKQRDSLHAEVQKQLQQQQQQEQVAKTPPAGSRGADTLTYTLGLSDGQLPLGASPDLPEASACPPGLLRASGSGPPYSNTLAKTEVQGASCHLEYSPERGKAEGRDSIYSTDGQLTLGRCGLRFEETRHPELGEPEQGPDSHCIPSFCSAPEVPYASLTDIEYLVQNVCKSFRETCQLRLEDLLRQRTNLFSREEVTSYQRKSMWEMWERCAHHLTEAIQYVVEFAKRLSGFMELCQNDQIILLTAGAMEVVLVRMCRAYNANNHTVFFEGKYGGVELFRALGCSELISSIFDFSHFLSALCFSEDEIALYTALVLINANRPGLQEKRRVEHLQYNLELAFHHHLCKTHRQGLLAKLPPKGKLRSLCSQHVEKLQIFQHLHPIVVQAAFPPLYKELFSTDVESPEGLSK
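Luciferase reporter read in Schneider cells carrying Gal4-RORγ (mouse) and UAS-Photinus luciferase; cells given compound 1 h before 700 uM copper sulfate induction, then incubated 20 h at ambient temperature.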
VP16 counter = counter-screen for ROR gamma inhibitors: Gal4-VP16 reporter; actives 3.5% (n = 310,000); Potency, µM (series often up to 53.6 µM), most hits filed as inhibitors; Drosophila S2 Gal4-VP16 UAS-luciferase, luminescence, 20 h;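 further: Gal4-VP16 expression switched on by copper sulfate through the metallothionein promoter; nearly all actives have a fitted effect of over 50% in size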
uPA surface inh = inhibitors of cell surface uPA generation | cell surface uPA generation assay, qHTS | Potency, µM (highest dose often 38.3 µM), usual class: inhibitors | actives 0.31% (n = 330,000) | AID 540303; active means well fitted inhibition curve with a large enough effect; inconclusive means small, poorly fitted or top-dose-only effect; inactive means no such curve, though single readings can be large or run the other way; tested in mouse RAW 264.7 cells; further: nearly all actives have a fitted effect of over 55% in size
BCR signal inh = inhibitors of chronic active B-cell receptor signaling | Potency, µM (series often up to 46.1 µM), usual class: inhibitors | ABC-DLBCL IkBa-CBG/CBR reporter, luminescence ratio, 4 h | actives 0.05% (n = 340,000); active means well fitted inhibition curve with a large enough effect in the signal ratio, with a control signal flat, not every such curve was filed as active; inconclusive means small, poorly fitted or top-dose-only effect, or effect the other way, or a change in a side signal; the % refers to the signal ratio
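TMD8 ABC-DLBCL cells carrying doxycycline-inducible green luciferase fused to IkappaBalpha plus unfused red luciferase were exposed to compounds (up to 46 uM) for 4 hrs at 37C. Activity came from the overlap-corrected green/red luminescence ratio.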
Numbers stand for hits; i = inactive; ? = inconclusive; nt = no result shown; ! = a repeat was not active; [ ] = another dose, or the depositor's remark. Unless noted, the call rests on the fitted dose curve; in most records, active means well fitted curve in the direction sought with a large enough effect; inconclusive means small, poorly fitted or top-dose-only effect, or another doubt; inactive means no such curve, though single readings can be large; an effect the other way counts as inactive or inconclusive.

SMILES | Mito fusion act | Integrin act MD | RORgamma inh | VP16 counter | uPA surface inh | BCR signal inh
O=C1CC(N2CCCCC2)C(=O)N1c1ccccc1 (centres undefined) | i | i | 10µM | 20µM | i | i
CN(CC(=O)Nc1ccccc1C(F)(F)F)C(=O)C1CC1 | i | i | nt | nt | i | i
CC(c1ccc(Cl)cc1)n1c(-c2ccc3ccccc3n2)n[nH]c1=S (centres undefined) | i | i | 1.8µM | 4.5µM | i | ?
O=C(NNC(=S)NC(=O)c1ccccc1)c1ccc(O)cc1 | i | i | ? | ? | i | ?
CC(C)C[C@H](NC(=O)[C@H](Cc1ccccc1)NC(=O)[C@@H]1CCCN1C(=O)[C@H](CC(=O)O)NC(=O)[C@@H]1CCC(=O)N1)C(=O)N[C@@H](CCCN=C(N)N)C(=O)N[C@@H](Cc1ccccc1)C(N)=O | nt | nt | i | i | nt | nt
CC(C)Cn1c(-c2csc(C(C)C)c2)n[nH]c1=S | i | i | 2µM | i[10 µM] | i | i
O=C(NNC(=O)c1ccccn1)c1cccc([N+](=O)[O-])c1 | i | ? | 10µM | ? | i | ?
CC(=O)NNc1nc(-c2ccc(NC(C)=O)cc2)cs1 | i | i | i | ? | i | i
Cc1ccc(C(=O)C=CNNC(=O)c2ccccc2)cc1 | i | i | 13µM | 7.1µM | i | ?
O=C1c2ccccc2NC(c2ccco2)N1/N=C/c1ccco1 (centres undefined) | i | i | i | i | i | ?
CCN(Cc1ccccc1)C(=O)CSc1ncn[nH]1 | i | i | i | i | i | i
CCOC(=O)N/N=C/c1ccc(F)cc1F | i | i | i | i | i | i
CC(NC(=S)NCCc1ccccc1)C(c1cccs1)N1CCN(Cc2ccccc2)CC1 (centres undefined) | i | i | 5.01µM | ? | i | ?
CCOc1ccccc1CNc1nnnn1C | i | i | i | i | i | i
CS(=O)(=O)c1ccccc1-c1nnc(NC(=O)c2ccco2)o1 | i | i | nt | nt | i | i
Cc1ccc(NC(=O)c2ccccc2NS(=O)(=O)c2ccc(F)cc2)cc1S(=O)(=O)N1CCCCC1 | i | i | ? | 10µM | i | ?
Cc1cc(NC(c2ccc(Cl)cc2)c2ccc3cccnc3c2O)no1 (centres undefined) | i | i | 0.794µM | 2µM | i | ?
COc1ccc(NC(=O)Cn2c(=O)oc3cc(S(=O)(=O)NC4CCCC4)ccc32)cc1OC | nt | nt | nt | nt | nt | i
COc1ccc(Cc2nnc(NC(=O)CSc3ccc(Cl)cc3)s2)cc1OC | i | nt | 13µM | ? | nt | i
COc1ccc(C(=O)O)c(O)c1OC | nt | nt | i | i | nt | nt
O=C1c2ccccc2NC(c2ccc(-c3ccccc3F)o2)N1O (centres undefined) | i | nt | nt | nt | ? | ?
Cc1ccc2nc3c(cc2c1)c(NC(=O)c1ccccn1)nn3CC(C)C | i | i | 1.78µM | 5.01µM | i | i
CCC(=O)NC(=S)Nc1cccc(Cl)c1N1CCCCC1 | i | i | 4.5µM | 5µM | nt | ?
Cc1occc1C(=O)O/N=C(\N)c1ccccc1 | i | i | ? | 10µM | i | ?
COc1ccc(-n2cc(-c3ccc(Br)cc3)[nH]c2=S)cc1 | i | i | 1.8µM | i | i | i
SMILES | Mito fusion act | Integrin act MD | RORgamma inh | VP16 counter | uPA surface inh | BCR signal inh
N#Cc1cnc2cc(-c3ccccc3)nn2c1N | i | i | i | i | i | ?
CCn1cc(CN2CCCC(C(=O)c3ccc(-c4ccccc4)cc3)C2)cn1 (centres undefined) | i | i | i | i | i | i
COc1ccc(NC(=O)C[C@H]2C(=O)N(C3CCCCC3)C[C@@H]2c2ccc(OC)cc2)cc1 | nt | i | nt | nt | nt | nt
CCOC(=O)N1CCN(c2ncnc3c2[nH]c2ccc(OC)cc23)CC1 | i | i | i | i | i | i
COc1ccc(-c2nnc3n2N=C(c2ccc(OC)c(OC)c2)CS3)cc1 | nt | nt | i | i | nt | nt
COc1ccc(OC)c(-c2csc(NC(=O)c3ccc(F)cc3)n2)c1 | i | i | 11.2µM | 10µM | ? | i
Cc1ccc(C)c(NC(=S)N(Cc2ccco2)C(C)c2cccs2)c1 (centres undefined) | i | i | 2.5µM | 5µM | i | i
COc1cc(C(=O)NCCCCc2ccccc2)cc(OC)c1OC | i | i | i | i | i | i
